Experimental data from PubChem BioAssay (NCI).
About 83,000 compounds went through this panel and 20% of them were active in at least one assay; those are over-represented in the sample as a whole.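 96-well plates, one dose, 48 hours. Percent growth reported; active if below 10.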 Activity calls are given as the source filed them.

test system: HL-60(TB) leukemia; test: NCI-60 one-dose screen, 48 h (100 = growth as untreated, 0 = no growth, -100 = all killed); conditions: 10 µM unless noted

| Compound | growth |
| --- | --- |
| C#Cc1cccc(NC(=O)c2ccc(NC(=O)C=C)cc2)c1 | 80.6% [8.25 µM] (inactive) |
| O=C(O)c1cn(C2CC2)c2cc(N3CCN(C(=O)C[n+]4cccc5ccccc54)CC3)c(F)cc2c1=O | 99.1% (inactive) |
| Cn1c2c(Cl)c(Cl)ccc2c2c(C#N)c[nH]c(=O)c21 | 107% (inactive) |
| O=C1OCC2=C1C(c1ccccc1)c1cc3c(cc1N2CCO)OCCO3 (configuration not stated) | -14.1% (active) |
| COc1ccc(-c2nc(/C=C3\SC(=NCc4ccccc4)NC3=O)c3ccccn23)cc1 | -7.59% (active) |
| O=C1c2ccccc2C(=O)c2c(NCCN=Cc3ccccc3O)cccc21 | 44% (inactive) |
| C=C(C)[C@@H]1CC[C@]2(C(=O)N3CCN(C)CC3)CC[C@]3(C)[C@H](CC[C@@H]4[C@@]5(C)CC[C@H](OCCC#N)C(C)(C)[C@@H]5CC[C@]43C)[C@@H]12 | 73.8% (inactive) |
| COc1ccc2c(c1)oc1c(C)c3c(c(C)c12)C(=O)N(N)C3=O | 38.3% (inactive) |
| CNC(=O)c1c(NC(=O)c2ccc(C(C)(C)C)cc2)sc2c1CCC(=O)C2 | -13.2% (active) |
| CC1Cc2c(ncnc2-n2cnc3ccccc32)N(C)c2ccccc21 (configuration not stated) | 15.9% (inactive) |
| COc1ncc(-c2ccc3nccc(C#CCCCCC(=O)NO)c3c2)cc1NS(=O)(=O)c1ccc(F)cc1F | -33.3% (active) |
| CC1(C)[C@H](O)CC[C@]2(C)[C@@H]1CC[C@@]13C[C@@H](CC[C@H]12)[C@@](O)(CO)C3 | 106% (inactive) |
| O=C(COCc1c(-c2ccccc2)no[n+]1[O-])Nc1nc(-c2ccc(Cl)cc2)cs1 | 119% (inactive) |
| COc1ccc2c(c1OC)O/C(=C\c1ncc([N+](=O)[O-])n1C)C2=O | -7.92% (active) |
| N#Cc1ncc(Br)c(NC2CCCCCC2)n1 | 111% (inactive) |
| COC(=O)C1=C(C)NC(C)=C(C(=O)OCC(C)C)C1c1ccccc1[N+](=O)[O-] (configuration not stated) | 28.9% (inactive) |
| CN1CCN(CCCOc2cccc3nc(Nc4ccc(F)c(F)c4)ccc23)CC1 | 38.8% (inactive) |
| COc1cc(OC)c2sc(-c3ccc(-n4cncc4-c4ccc(N)cc4)cc3)nc2c1 | 52.6% (inactive) |
| COc1ccc2nc3ccccc3c(NCc3ccc(C)cc3)c2c1 | 0.0372% (active) |
| N#Cc1c(-c2ccc(C(F)(F)F)cc2)c(F)c(NCCC2CCC(O)C2)n2c1nc1ccccc12 (configuration not stated) | 25.1% (inactive) |
| CCCCCCC(=O)C(C)C | 101% (inactive) |
| CC1(O)CCC2CC3OC3(C)CCC3OC3(C)C(O)CC1C2(C)C (configuration not stated) | 137% (inactive) |
| CCN(CC)Cc1cc(Nc2c3ccccc3nc3cc(Cl)ccc23)ccc1O | -37.5% (active) |
| CC(C)(C)c1nc(-c2ccc(O)c(O)c2)cs1 | -5.29% (active) |
| COC(=O)c1cc2c(/C=C3/NC(=S)NC3=O)coc2n1C | 100% (inactive) |
| COc1cccc(NC(=O)Cn2cc3c(=O)oc4ccccc4c3n2)c1 | 107% (inactive) |
| CCCc1cc(=O)oc2c(C(=O)CC(C)C)c(O)c(CC=C(C)C)c(O)c12 | 2.72% (active) |
